Experimental data published in PubChem BioAssay.
Unmarked numbers belong to inactive results. The list shows a part of the results. Activity calls are given as the source filed them.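 Rule for the calls, unless noted: active = inhibition above the hit cutoff set in the earlier primary screen (cut at about 27% in these data); inactive = the rest.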

How the values were obtained:
[1] = target: Protein phosphatase methylesterase 1 (Homo sapiens) (UniProt Q9Y570); assay: human PME-1 methylesterase inhibition confirmation – biochemical, fluorescence polarization, FP-Rh probe, triplicate (AID 2171); conditions: recombinant PME-1, FP-Rh probe fluorescence polarization; at 5.9 µM; stronger effect = higher value;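 note: 0% = enzyme with DMSO and 100% = wells lacking PME-1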
Protein phosphatase methylesterase 1 (Homo sapiens), sequence (Q9Y570 whole entry, looked up): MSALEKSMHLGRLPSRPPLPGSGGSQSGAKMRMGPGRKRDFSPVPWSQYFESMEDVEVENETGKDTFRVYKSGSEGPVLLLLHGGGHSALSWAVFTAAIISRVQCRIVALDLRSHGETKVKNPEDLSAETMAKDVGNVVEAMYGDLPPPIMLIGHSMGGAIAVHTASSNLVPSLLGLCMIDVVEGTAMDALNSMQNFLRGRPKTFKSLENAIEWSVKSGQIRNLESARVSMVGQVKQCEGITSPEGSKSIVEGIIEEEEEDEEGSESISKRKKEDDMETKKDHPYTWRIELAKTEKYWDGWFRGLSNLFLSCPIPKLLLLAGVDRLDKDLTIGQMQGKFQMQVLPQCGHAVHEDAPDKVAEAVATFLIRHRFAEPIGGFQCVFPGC

[2] = target: Nuclear receptor subfamily 5 group A member 2 (Homo sapiens) (UniProt O00482); assay: NR5A2 activity suppression in reporter cells – cell-based, luminescence, confirmation (AID 651613; in the data active = inhibition above about 42%;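 note: HEK293T cells co-transfected with LRH-1 and StAR promoter luciferase reporter; 0% = vehicle wells and 100% = parental cells lacking receptor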); conditions: cell-based LRH-1 luciferase reporter, inverse agonism; at 3.6 µM; stronger effect = higher value
Nuclear receptor subfamily 5 group A member 2 (Homo sapiens), sequence (O00482 whole entry, looked up): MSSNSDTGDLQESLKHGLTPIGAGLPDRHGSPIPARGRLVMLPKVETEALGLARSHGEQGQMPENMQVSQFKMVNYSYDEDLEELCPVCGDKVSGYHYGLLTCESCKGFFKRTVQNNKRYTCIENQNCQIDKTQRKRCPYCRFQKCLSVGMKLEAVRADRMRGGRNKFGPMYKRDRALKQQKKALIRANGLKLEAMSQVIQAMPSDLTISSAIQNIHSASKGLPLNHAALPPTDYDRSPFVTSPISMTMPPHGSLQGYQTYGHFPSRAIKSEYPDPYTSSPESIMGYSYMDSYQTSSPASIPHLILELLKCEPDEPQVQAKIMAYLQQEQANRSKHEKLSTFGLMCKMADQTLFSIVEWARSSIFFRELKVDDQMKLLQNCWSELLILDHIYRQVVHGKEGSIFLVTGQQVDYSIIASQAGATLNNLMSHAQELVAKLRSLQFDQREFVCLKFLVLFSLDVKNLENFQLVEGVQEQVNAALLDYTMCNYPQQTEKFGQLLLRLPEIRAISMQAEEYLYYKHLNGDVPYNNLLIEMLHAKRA

[3] = target: Steroidogenic factor 1 (Homo sapiens) (UniProt Q13285); assay: inverse agonism at SF1 nuclear receptor – cell-based, luminescence, high throughput, counter-screen for LRH-1 inverse agonist project (AID 651614; in the data active = inhibition above about 44%;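 note: cells cotransfected with StAR promoter reporter and SF1 expression vector; 0% = vehicle on cells with receptor and 100% = vehicle on cells lacking receptor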); conditions: cell-based SF1 luciferase reporter, at 3.6 µM, stronger effect = higher value
Steroidogenic factor 1 (Homo sapiens), sequence (Q13285 whole entry, looked up, the tested form may be a part): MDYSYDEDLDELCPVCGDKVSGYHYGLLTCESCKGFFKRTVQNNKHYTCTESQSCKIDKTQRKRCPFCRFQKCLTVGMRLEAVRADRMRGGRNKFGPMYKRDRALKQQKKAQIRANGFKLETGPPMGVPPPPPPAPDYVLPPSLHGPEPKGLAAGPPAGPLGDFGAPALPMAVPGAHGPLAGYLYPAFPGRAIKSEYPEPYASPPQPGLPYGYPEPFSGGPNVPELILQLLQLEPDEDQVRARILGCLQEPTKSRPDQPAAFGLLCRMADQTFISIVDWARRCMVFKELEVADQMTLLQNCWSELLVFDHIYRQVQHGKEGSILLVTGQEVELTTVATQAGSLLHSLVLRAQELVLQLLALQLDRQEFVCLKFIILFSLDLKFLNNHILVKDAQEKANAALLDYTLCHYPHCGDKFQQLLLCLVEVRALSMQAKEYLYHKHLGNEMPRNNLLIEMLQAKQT

[4] = target: Nuclear receptor coactivator 3 (Homo sapiens) (UniProt Q9Y6Q9); assay: NCOA3 GAL4-fusion reporter inhibition – cell-based, luminescence, quadruplicate, confirmation (AID 588792;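 active = mean inhibition over 43.08%, the solvent-only control mean plus 3 SD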;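 note: 0% = DMSO treated cells and 100% = gossypol at 36 µM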); conditions: HEK293 GAL4-SRC3 luciferase reporter, at 3.6 µM, stronger effect = higher value
Nuclear receptor coactivator 3 (Homo sapiens), sequence (Q9Y6Q9 whole entry, looked up, the tested form may be a part): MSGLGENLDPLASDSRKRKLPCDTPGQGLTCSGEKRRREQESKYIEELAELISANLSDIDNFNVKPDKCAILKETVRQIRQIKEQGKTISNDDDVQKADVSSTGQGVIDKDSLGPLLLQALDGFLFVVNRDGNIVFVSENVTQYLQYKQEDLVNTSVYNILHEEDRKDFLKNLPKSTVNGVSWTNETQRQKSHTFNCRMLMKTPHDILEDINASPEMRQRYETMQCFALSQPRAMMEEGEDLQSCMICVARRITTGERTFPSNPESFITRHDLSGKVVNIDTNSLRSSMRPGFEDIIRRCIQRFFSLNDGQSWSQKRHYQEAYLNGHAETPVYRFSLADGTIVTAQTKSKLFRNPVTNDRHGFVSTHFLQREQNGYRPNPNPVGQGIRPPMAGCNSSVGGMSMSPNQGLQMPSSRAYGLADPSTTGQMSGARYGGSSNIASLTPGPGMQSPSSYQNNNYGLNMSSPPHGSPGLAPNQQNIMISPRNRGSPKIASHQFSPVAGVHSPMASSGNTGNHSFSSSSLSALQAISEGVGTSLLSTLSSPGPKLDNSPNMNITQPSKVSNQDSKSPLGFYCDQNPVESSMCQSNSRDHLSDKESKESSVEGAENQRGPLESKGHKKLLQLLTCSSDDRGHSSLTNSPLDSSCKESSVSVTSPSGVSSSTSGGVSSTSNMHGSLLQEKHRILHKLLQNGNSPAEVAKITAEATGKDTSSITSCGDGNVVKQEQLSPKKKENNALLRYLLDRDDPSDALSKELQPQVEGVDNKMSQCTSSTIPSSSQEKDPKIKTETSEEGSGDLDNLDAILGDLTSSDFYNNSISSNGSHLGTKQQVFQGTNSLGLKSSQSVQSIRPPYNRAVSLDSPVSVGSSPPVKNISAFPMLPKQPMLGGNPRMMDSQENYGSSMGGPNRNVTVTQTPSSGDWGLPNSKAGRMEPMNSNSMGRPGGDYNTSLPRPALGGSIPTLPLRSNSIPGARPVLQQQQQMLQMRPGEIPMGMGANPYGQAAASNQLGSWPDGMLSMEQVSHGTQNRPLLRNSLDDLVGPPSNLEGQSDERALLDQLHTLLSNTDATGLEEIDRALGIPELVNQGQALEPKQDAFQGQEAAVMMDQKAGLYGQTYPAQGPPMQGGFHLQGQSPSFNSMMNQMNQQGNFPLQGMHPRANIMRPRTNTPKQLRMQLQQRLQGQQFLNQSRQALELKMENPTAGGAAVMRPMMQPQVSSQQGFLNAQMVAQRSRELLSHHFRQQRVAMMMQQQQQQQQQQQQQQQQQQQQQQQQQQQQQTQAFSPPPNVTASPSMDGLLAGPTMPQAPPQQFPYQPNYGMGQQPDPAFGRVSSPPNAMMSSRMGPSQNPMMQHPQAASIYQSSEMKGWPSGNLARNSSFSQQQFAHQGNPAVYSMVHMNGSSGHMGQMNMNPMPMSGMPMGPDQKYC

[5] = tested on: transactivating tegument protein VP16 (Human herpesvirus 1), Gal4-VP16 luciferase reporter; assay: repression of VP16-driven luciferase reporter – cell-based, luminescence, high throughput, counter-screen for SRC3 inhibitor project (AID 588794; in the data active = inhibition above about 30%); conditions: mammalian cells, at 3.6 µM, stronger effect = higher value
[6] = tested on: transactivating tegument protein VP16 (Human herpesvirus 1); assay: compounds suppressing VP16-driven luciferase signal – cell-based, luminescence, single concentration, counter-screen for SRC2 inhibitor project (AID 652007; in the data active = inhibition above about 36%); conditions: cell-based VP16 transactivation luciferase reporter, at 8.9 µM, stronger effect = higher value
[7] = target: Nuclear receptor coactivator 2 (Homo sapiens) (UniProt Q15596); assay: inhibition of GAL4-SRC2 driven luciferase expression – cell-based, luminescence, HEK293, triplicate, confirmation (AID 652008;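 active = mean inhibition above 46.5%, the solvent-only control mean plus 3 SD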;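 note: 0% = DMSO-treated cells and 100% = Gossypol at 36 µM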); conditions: HEK293 GAL4-SRC2 luciferase reporter, at 8.9 µM, stronger effect = higher value
Nuclear receptor coactivator 2 (Homo sapiens), sequence (Q15596 whole entry, looked up, the tested form may be a part): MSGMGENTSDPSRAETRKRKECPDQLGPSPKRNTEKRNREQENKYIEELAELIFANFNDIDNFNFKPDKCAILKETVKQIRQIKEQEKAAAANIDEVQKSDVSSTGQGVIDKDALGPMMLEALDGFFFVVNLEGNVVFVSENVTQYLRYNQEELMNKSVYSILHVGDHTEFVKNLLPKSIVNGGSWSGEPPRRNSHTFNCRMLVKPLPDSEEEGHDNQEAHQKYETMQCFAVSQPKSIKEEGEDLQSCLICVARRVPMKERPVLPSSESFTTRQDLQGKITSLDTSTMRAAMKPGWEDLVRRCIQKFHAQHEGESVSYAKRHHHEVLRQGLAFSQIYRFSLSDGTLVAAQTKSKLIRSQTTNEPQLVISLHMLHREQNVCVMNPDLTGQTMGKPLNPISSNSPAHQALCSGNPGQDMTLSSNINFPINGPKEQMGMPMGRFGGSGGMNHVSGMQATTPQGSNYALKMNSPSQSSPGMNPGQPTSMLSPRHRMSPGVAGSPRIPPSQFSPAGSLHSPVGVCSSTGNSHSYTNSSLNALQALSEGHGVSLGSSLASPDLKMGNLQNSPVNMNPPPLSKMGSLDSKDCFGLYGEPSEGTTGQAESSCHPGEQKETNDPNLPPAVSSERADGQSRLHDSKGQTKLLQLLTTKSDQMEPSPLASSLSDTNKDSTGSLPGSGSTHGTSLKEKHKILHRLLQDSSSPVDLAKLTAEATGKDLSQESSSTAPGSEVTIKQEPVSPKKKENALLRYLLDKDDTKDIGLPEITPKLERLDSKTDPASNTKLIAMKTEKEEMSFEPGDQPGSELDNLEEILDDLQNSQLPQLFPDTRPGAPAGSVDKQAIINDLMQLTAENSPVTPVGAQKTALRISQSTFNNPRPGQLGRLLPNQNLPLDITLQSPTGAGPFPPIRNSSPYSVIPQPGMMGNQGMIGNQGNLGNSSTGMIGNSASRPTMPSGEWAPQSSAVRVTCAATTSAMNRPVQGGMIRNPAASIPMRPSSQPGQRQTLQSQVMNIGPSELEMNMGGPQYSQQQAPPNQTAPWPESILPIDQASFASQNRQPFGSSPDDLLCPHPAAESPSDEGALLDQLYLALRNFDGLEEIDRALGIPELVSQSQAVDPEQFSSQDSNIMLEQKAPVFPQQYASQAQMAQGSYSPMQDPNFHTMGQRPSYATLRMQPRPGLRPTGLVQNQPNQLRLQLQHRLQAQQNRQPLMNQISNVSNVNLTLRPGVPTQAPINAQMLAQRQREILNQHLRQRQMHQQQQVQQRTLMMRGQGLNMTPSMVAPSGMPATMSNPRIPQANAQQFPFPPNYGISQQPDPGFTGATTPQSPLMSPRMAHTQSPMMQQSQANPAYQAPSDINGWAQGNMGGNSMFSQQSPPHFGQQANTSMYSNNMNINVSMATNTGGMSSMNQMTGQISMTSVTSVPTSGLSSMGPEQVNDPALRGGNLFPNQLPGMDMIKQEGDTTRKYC

[8] = repression of VP16-driven luciferase reporter – cell-based, luminescence, high throughput, counter-screen for SRC1 inhibitor project (AID 588824; in the data active = inhibition above about 25%); conditions: cell-based VP16 transactivation luciferase luminescence; at 3.6 µM; stronger effect = higher value
[9] = StAR promoter reporter inhibitors, counter-screen for LRH-1 inverse agonist project, cell-based, luminescence, high throughput (AID 651611; in the data active = inhibition above about 28%); conditions: StAR promoter luciferase reporter counterscreen, at 3.6 µM, stronger effect = higher value
[10] = compounds suppressing VP16-driven luciferase signal – cell-based, luminescence, high throughput, counter-screen for LRH-1 inverse agonist project (AID 651615; in the data active = inhibition above about 33%); conditions: Gal4-VP16 luciferase reporter cells, at 3.6 µM, stronger effect = higher value
[11] = target: Nuclear receptor coactivator 1 (Homo sapiens) (UniProt Q15788); assay: NCOA1 GAL4-fusion reporter inhibition – cell-based, luminescence, quadruplicate, confirmation (AID 588820;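 active = mean inhibition above 46.68%, the untreated control wells mean plus 3 SD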;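 note: 0% = DMSO wells and 100% = gossypol 36 µM treated wells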); conditions: HEK293 GAL4-SRC1 luciferase reporter, at 3.6 µM, stronger effect = higher value
[12] = target: Glutathione S-transferase omega-1 (Homo sapiens) (UniProt P78417); assay: recombinant GSTO1 blockers, retest – biochemical, fluorescence polarization, triplicate, counter-screen for RBBP9 inhibitor project, confirmation (AID 2176;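 active = inhibition above the primary screen's cutoff, its mean inhibition plus 3 SD, cut at about 35% in these data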;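 note: loss of polarization as inhibitors block binding of rhodamine sulfonate ester activity probe; 0% = GSTO1 with DMSO and 100% = wells lacking GSTO1 enzyme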); conditions: recombinant GSTO1, probe fluorescence polarization; at 5.96 µM; stronger effect = higher value
Glutathione S-transferase omega-1 (Homo sapiens), sequence (P78417 whole entry, looked up): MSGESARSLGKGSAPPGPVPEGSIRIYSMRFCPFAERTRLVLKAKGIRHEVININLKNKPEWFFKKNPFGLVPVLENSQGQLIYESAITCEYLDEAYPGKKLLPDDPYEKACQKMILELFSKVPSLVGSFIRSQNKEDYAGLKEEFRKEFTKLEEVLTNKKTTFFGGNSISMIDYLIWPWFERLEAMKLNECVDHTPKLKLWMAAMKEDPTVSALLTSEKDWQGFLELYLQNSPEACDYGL

[13] = target: Oxysterols receptor LXR-beta (Homo sapiens) (UniProt P55055); assay: nonspecific reporter activation via LXR – cell-based, luminescence, HEK293, H. contortus campaign, counter-screen for hcDAF-12 agonist project, confirmation (AID 743027;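 active = mean percent activation of the reporter above a cutoff set as the average over tested compounds plus their standard deviation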); conditions: HEK293 Gal4-LXR tk-luc reporter, 24 h, at 6.8 µM, stronger effect = higher value, normalized: DMSO 0%, positive control 100%
Oxysterols receptor LXR-beta (Homo sapiens), sequence (P55055 whole entry, looked up, the tested form may be a part): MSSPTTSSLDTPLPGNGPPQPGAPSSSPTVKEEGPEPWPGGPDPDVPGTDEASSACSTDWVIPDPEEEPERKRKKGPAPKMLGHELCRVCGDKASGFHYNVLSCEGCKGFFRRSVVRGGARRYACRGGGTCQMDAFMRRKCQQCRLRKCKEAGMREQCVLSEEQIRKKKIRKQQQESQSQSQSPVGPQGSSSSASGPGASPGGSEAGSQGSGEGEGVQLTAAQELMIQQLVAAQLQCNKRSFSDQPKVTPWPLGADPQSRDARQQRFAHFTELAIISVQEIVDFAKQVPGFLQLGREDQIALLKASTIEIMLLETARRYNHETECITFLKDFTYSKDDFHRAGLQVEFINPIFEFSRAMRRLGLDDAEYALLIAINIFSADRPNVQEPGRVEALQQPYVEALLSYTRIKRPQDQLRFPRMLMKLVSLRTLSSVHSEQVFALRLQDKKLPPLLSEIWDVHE

[14] = tested on: Nuclear hormone receptor DAF-12 (Haemonchus contortus); assay: hcDAF-12 luciferase reporter activation, retest – cell-based, luminescence, HEK293, lit1-tk-luc, triplicate, confirmation (AID 743032;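 active = mean activation across triplicate tests above the threshold derived from the earlier primary screen, cut at about 5.5% in these data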;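 note: 0% = DMSO only wells and 100% = 3 µM Δ7-dafachronic acid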); conditions: HEK293 hcDAF-12 lit1-tk-luc reporter, at 6.8 µM, stronger effect = higher value, % of Δ7-dafachronic acid response
[15] = tested on: DAF-12 nuclear receptor (Heterodera glycines), GAL4-LBD fusion; assay: hgDAF-12 GAL4 fusion reporter activation, retest – cell-based, luminescence, HEK293, GAL4-LBD fusion, confirmation (AID 743050;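 active = mean activation over triplicate wells above the hit cutoff derived from the earlier primary screen, cut at about 11% in these data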;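 note: 0% = DMSO low control and 100% = 2 mM sodium butyrate high control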); conditions: HEK293 GAL4-hgDAF12 luciferase reporter, agonist mode; at 6.8 µM; stronger effect = higher value; percent of butyrate response
[16] = target: Oxysterols receptor LXR-beta (Homo sapiens) (UniProt P55055); assay: nonspecific reporter activation via LXR – cell-based, luminescence, HEK293, H. glycines campaign, counter-screen for hgDAF-12 agonist project, confirmation (AID 743051;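 active = mean activation of the triplicate above a set limit carried over from the primary screen, none filed active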); conditions: HEK293 Gal4-LXR luciferase reporter, 24 h; at 6.8 µM; stronger effect = higher value

COc1ccc2c(c1)[nH]c1c(N3CCN(Cc4ccc5c(c4)OCO5)CC3)ncnc12
inhibition [1]: 14.8% | inhibition [2]: 50.2% (active) | inhibition [3]: 53.7% (active)

CN(C)S(=O)(=O)c1cccc(NC(=S)N/N=C/c2cc(Br)ccc2O)c1
inhibition [1]: 16.8% | inhibition [4]: 55.4% (active) | inhibition [5]: 59.2% (active) | inhibition [6]: -15.5% | inhibition [7]: 24.2%

CN(c1ccccc1)S(=O)(=O)c1ccc(NC(=O)c2nc(S(C)(=O)=O)ncc2Cl)cc1
inhibition [1]: 24.2% | inhibition [6]: 94.3% (active) | inhibition [7]: 77.3% (active)

COc1ccc(/C=C2\CN(Cc3ccccc3)C/C(=C\c3ccc(OC)c(O)c3)C2=O)cc1O
inhibition [1]: -5.14% | inhibition [4]: 59.2% (active) | inhibition [5]: 0.48% | inhibition [8]: 12.4% | inhibition [6]: 73.1% (active) | inhibition [7]: 22.9%

O=C1C(Cl)=C(Nc2ccc3cn[nH]c3c2)C(=O)c2ccccc21
inhibition [1]: 31.7% (active) | inhibition [6]: -24% | inhibition [7]: 52.9% (active)

C(=N\Nc1nc2ccccc2[nH]1)/c1cccc2cccnc12
inhibition [1]: 60.2% (active) | inhibition [4]: 44.8% (active) | inhibition [5]: 8.83% | inhibition [9]: 49.4% (active) | inhibition [2]: 74% (active) | inhibition [3]: 64.3% (active) | inhibition [10]: 23.9%

Cc1oc2c(c1C(=O)c1ccccc1)C(=O)C(=O)c1ccccc1-2
inhibition [1]: 18.1% | inhibition [6]: -18.3% | inhibition [7]: 99.5% (active)

COc1cc(OC)c2cc(C(=O)N/N=C/c3cccc(OC)c3O)[nH]c2c1
inhibition [1]: 39.4% (active) | inhibition [11]: 17.7% | inhibition [8]: 6.13%

CN1CCN(c2ccc(NC(=O)c3ccc(-c4ccc(Br)cc4)o3)cc2)CC1
inhibition [1]: 37.4% (active) | inhibition [9]: 0.51% | inhibition [2]: 52% (active) | inhibition [3]: 50.9% (active) | inhibition [10]: 13.1%

COc1cccc2c1C(=O)c1c(O)c3c(c(O)c1C2=O)C[C@](O)(C(C)=O)C[C@H]3O[C@@H]1C[C@@H](N)[C@@H](O)[C@@H](C)O1
inhibition [1]: 40.8% (active) | inhibition [9]: 67% (active) | inhibition [2]: 104% (active) | inhibition [3]: 92.5% (active) | inhibition [10]: 77.3% (active) | inhibition [6]: 40.6% (active) | inhibition [7]: 41.1%

COc1cccc(-c2nc(NC(C)C)c3ccccc3n2)c1O
inhibition [1]: 23.6% | inhibition [9]: 21.2% | inhibition [2]: 46.5% (active) | inhibition [3]: 57% (active) | inhibition [10]: -1.3%

COC(=O)N1C(=O)[C@](c2ccccc2)(C2CCCC2)N1C(=O)OC
inhibition [1]: 86.9% (active) | inhibition [6]: -1.09% | inhibition [7]: -4.92%

C1=C(CCNc2ncnc3c2[nH]c2ccccc23)CCCC1
inhibition [1]: 29.3% (active) | inhibition [9]: -12% | inhibition [2]: 36% | inhibition [3]: 41.4% | inhibition [10]: 37.5% (active)

O=C1C(SCCO)=C(SCCO)C(=O)c2ccccc21
inhibition [1]: 38.3% (active) | inhibition [9]: 26.2% | inhibition [2]: 76.3% (active) | inhibition [3]: 74.8% (active) | inhibition [10]: 46.1% (active)

O=[N+]([O-])c1ccc(-c2nc(-c3cccs3)c(-c3cccs3)[nH]2)cc1
inhibition [1]: 21.5% | inhibition [9]: 15.5% | inhibition [2]: 59.5% (active) | inhibition [3]: 50.8% (active) | inhibition [10]: -8.61%

CCCn1nc([N+](=O)[O-])c(C(C#N)c2nc3ccccc3s2)c(Cl)c1=O (stereo not given)
inhibition [1]: 28.7% (active) | inhibition [6]: 20.4% | inhibition [7]: 20.3%

Cc1ccc(C(C)C)c(OCc2ccc(C(=O)N/N=C/c3ccc(O)c(O)c3)cc2)c1
inhibition [1]: -9.52% | inhibition [6]: -11% | inhibition [7]: 62.6% (active)

COC(=O)CCCC1=CC2=C(c3ccccc3)C(=O)C(C)(OC(=O)C3CCCC3)C(=O)C2=CN1c1ccc(OC)cc1 (stereo not given)
inhibition [12]: 16.9%

CC(=O)C1C(=O)c2c(cccc2[N+](=O)[O-])C1=Nc1ccc(S(N)(=O)=O)cc1 (stereo not given)
inhibition [1]: 30.2% (active) | inhibition [6]: -19.4% | inhibition [7]: 2.35%

COCCn1c(N)c(C(=O)NCC2CCCO2)c2nc3ccccc3nc21 (stereo not given)
inhibition [1]: 15.1% | inhibition [9]: 26.9% | inhibition [2]: 47.2% (active) | inhibition [3]: 50.4% (active) | inhibition [10]: -14.9%

CC(C)CC[n+]1ccn(C2=C([O-])c3ccccc3C(=O)/C2=N\S(=O)(=O)c2ccccc2)c1
inhibition [12]: 68.2% (active)

COc1cc(/C=N/Nc2nc3ccccc3s2)ccc1O
inhibition [1]: 57.7% (active) | activation [13]: 1.25% | activation [14]: 12.4% (active) | activation [15]: 18.2% (active) | activation [16]: 0.97%

COC1=C(N2CCOCC2)C(=O)c2ccccc2C1=O
inhibition [12]: 28.9%

COc1ccc(N2CCN(c3ncnc4c3[nH]c3ccccc34)CC2)cc1
inhibition [1]: 28% (active) | inhibition [11]: 3.21% | inhibition [8]: 24.6%

COc1ccccc1CCCNC(=O)C1CCC(=O)N(CCN2CCOCC2)C1 (stereo not given)
inhibition [12]: 5.53%

Cc1ccc(NC(=O)c2ccc(Nc3c([N+](=O)[O-])cc([N+](=O)[O-])cc3[N+](=O)[O-])cc2)cc1
inhibition [1]: 30.6% (active) | inhibition [4]: 7.5% | inhibition [5]: 2.96% | inhibition [6]: 50% (active) | inhibition [7]: 27.1%

O=C(Nc1cc(N2CCOCC2)ncn1)NC1(C(F)(F)F)Oc2ccc(Cl)cc2O1 (stereo not given)
inhibition [12]: 8.59%
